Compound activity as filed in PubChem.
Pf Dd2 inh – blocks in vitro growth of P. falciparum Dd2; P. falciparum Dd2 growth, SYBR Green, 72 h; Potency, µM (titrated, usually from 28.9 µM), for inactives: at the highest dose activity, negative = inhibition, usual class: inhibitors; hit rate 4.3% among 120,000; active = well fitted inhibition curve with a large enough effect;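 also: plate controls were DMSO vehicle for no effect and reference drug for full effect; nearly all actives have a fitted effect of over 65% in size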
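Readout: SYBR Green fluorescence, 485 nm excitation, 535 nm emission, after ~16 h lysis at 37C. Before that, Dd2-infected red cells (2.5% hematocrit) grew 72 h with compound, 29 uM top final concentration.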
* marks the source's active call; other numbers are inactive results; i = inactive; [ ] = another dose, or the depositor's remark. Shown is part of a subset that was picked to be rich in hits. Potency is read from the fitted curve at half-maximal effect.

SMILES	Pf Dd2 inh
CS(=O)(=O)N1CCC(Oc2ccc(C(=O)NCCc3cnccn3)cc2Cl)CC1	-12.4%
CCCCn1c(CN(C)C(C)c2ccccc2OC)cnc1S(=O)(=O)CC (stereo not given)	8.91µM*
COc1ccc(-c2nc(C3CC3)nc3c2CCN(Cc2ccnn2C)CC3)cc1	-1.2%
COC(=O)[C@@H]1Cc2c([nH]c3ccccc23)[C@H]2C[C@@H](NCc3cccnc3)C[C@@H](c3ccccc3)N21	-22.9%
Cc1nc2c(c(-c3ccc(O)cc3)n1)CN(Cc1cccc3ccccc13)CCC2	12.6µM*
Cc1cn2nc(C(=O)N3CCN(c4ccccc4)CC3)cc2c(N2CCCC2)n1	i
CN1C(=O)[C@@H]2C[C@@H](O)CN2C2(CN(C3CCC(F)(F)CC3)C2)C1=O	8.1%[44.1 µM]
CCC(CC)C(=O)Nc1ccc(-c2cn3cccnc3n2)cc1	5.0%
Cc1[nH]ncc1CNC(=O)CN1CCCc2nc(-c3ccccc3)ncc2C1=O	i
CNCc1ccccc1C(F)(F)F	50.0%[44.1 µM]
Cn1c(=O)[nH]cc(CC(=O)NCc2cccnc2-n2ccnc2)c1=O	5.9%
CC1=C[C@@H](CN2CCC(C(N)=O)CC2)[C@H](C(C)C)C[C@H]1Cc1nnc(C)o1	i
O=C(c1ccc2c(c1)OCO2)N1CC(Oc2ccc(F)cc2F)C1	-2.2%
COC(=O)N1CCC(c2nn(-c3ccc(OC)cc3)c(=O)[nH]2)CC1	i
COc1cc(C(=O)NCc2nc(-c3ccc(Cl)cc3)no2)cc(OC)c1OC	25.4%
Cc1ccc(Nc2c(-c3cccnc3)nc3ccc(Br)cn23)cc1	i
N#Cc1cccc(C(=O)N2CCC3(CC2)NC(=O)N(Cc2ccccc2Cl)C3=O)c1	i
CCC(=O)N1CCc2cc(S(=O)(=O)NC(Cc3ccccc3)C(=O)Nc3ccc(C)cc3)ccc21 (stereo not given)	-1.6%
COc1ccccc1N1CCN(C(=O)CSc2nc3ccccc3nc2Cc2ccc(C)cc2)CC1	-7.4%
COc1ccccc1NC(=O)Cn1nc2c(cc1=O)CCCC2	-11.8%
Cc1ccc(-n2c(=O)c3cccnc3n2CC(=O)Nc2cccc(C)c2C)cc1	3.55µM*
COc1ncccc1C(=O)N1CCc2c(nc(-c3cccnc3)[nH]c2=O)C1	-16.3%
CN1c2cc(C(=O)N3CCN(c4ccc(F)cc4)CC3)ccc2C(=O)N2CCCCCC21 (stereo not given)	i
O=C(Cn1c(=O)n(Cc2cccs2)c(=O)c2cccnc21)Nc1ccccc1F	i
CN(C)CCNC(=O)c1nc2nc(-c3ccccc3)c(Nc3ccc(F)cc3)cc2n1C	7.08µM*
SMILES	Pf Dd2 inh
COc1ccc(CNC(=O)c2c(O)nc3cc(C)ccn3c2=O)cc1	18.9%
Cc1ccc(-c2noc(CCCC(=O)N3CCc4nc5cc[nH]n5c(=O)c4C3)n2)cc1	-14.7%[5.79 µM]
CNC(=O)c1cc(-c2ccc(OC)nc2)cc2c1OCCN2Cc1cccnc1	i
CCCCCCSc1nnc2c(n1)OC(C)Nc1ccc(Br)cc1-2 (stereo not given)	3.6%
COCCC(=O)NCCC1CCN(C(=O)Nc2ccc(C)cc2)CC1	-8.9%
CNC(=O)c1ccc(NC(=O)c2nc(C(O)c3ccccc3F)oc2C)cc1 (stereo not given)	-0.1%[44.1 µM]
CC(C)NC(=O)c1cc(-c2ccc(S(C)(=O)=O)cc2)c2cnn(C)c2n1	3.16µM*
O=C(N[C@H]1C[C@@H]2OCC[C@H]12)c1ccccc1-c1nc(-c2ccccc2)no1	-13.2%
COCCNC(=O)Cn1cc(S(=O)(=O)Cc2ccccc2Cl)c2ccccc21	7.6%
NC(=O)c1cnc2n1CCN(C(=O)c1cnnn1-c1ccccc1)C2	-11.9%
O=C(NCc1cccnc1)C1CCC(=O)N1C1CCN(C(=O)Cc2cccc(F)c2)CC1 (stereo not given)	8.7%
Cc1cc(C(=O)N2C[C@@H](CO)[C@H](c3ccccn3)C2)on1	29.4%
COc1ccc(CNC(=O)CCc2nc3cccnc3n2Cc2ccc(OC)cc2)cc1	-3.7%
CCOC(=O)C1(Cc2cccc(OC)c2)CCCN(C(=O)COc2ccccc2)C1 (stereo not given)	-14.5%
Cc1ccc(NC(=O)c2cc3nc(-c4ccccc4)cc(-c4ccccc4)n3n2)cc1	45.1%
COc1ccc(C(=O)N2CCC3(CC2)OCC(C(=O)NCC(C)C)N3C(=O)c2ccc(C)cc2)cc1 (stereo not given)	i
O=C(CC1Cc2ccccc2C1)N[C@H]1CCOC[C@H]1C1CCOCC1	-5.4%
CCN1CCN(CC(O)COc2cccc(CNCc3cnn(CC)c3)c2)CC1 (stereo not given)	0.4%
Cc1ccc(C)c(CN2CCC(CNC(=O)c3cc4ccc5cccnc5c4[nH]3)CC2)c1	2.82µM*
Cc1cn2nc(C(=O)N3CCC(C)CC3)cc2c(N(C)Cc2ccccc2)n1	11.2µM*
CCCCN(C)CCCNC(=O)C1CCN(S(=O)(=O)CC)CC1	9.0%
O=Cc1cccc(-c2ccc(F)cc2F)c1	-11.0%[44.1 µM]
O=C(CSc1cn(CC(=O)N2CCCC2)c2ccccc12)Nc1ccccc1C(F)(F)F	-10.0%
CCOC(=O)c1cc(-c2ccccc2)n(CC(=O)NCc2ccc(C)cc2)c1C	-12.0%
CCc1ccc(Oc2c(C(F)(F)F)oc3c(CN4CCC(C)CC4)c(O)ccc3c2=O)cc1	0.316µM*
SMILES	Pf Dd2 inh
O=C(CC1CCCCC1)N1CC2CC(C1)[C@H]1CCCC(=O)N1C2 (stereo not given in full)	-3.6%
CCOC(=O)c1cccc(NC(=O)CCn2c(-c3ccc(F)cc3)cc(C(=O)OCC)c2C)c1	0.1µM*
CC1=C[C@@H](CN2CCC(O)CC2)[C@H](C(C)C)C[C@H]1Cc1nnc(-c2ccc(N(C)C)cc2)o1	3.55µM*
COc1ccc(-c2nc3ccccc3s2)cc1NC(=O)c1ccc(F)cc1	i[5.79 µM]
Cc1cccc(NC(=O)CSc2nc3c(c(=O)[nH]2)CN(Cc2ccc4c(c2)OCO4)CC3)c1C	22.5%
CCc1cccc(NC(=O)C2CCC(CNS(=O)(=O)c3csc(C(N)=O)c3)CC2)c1 (stereo not given)	22.2%
CC(C)CN(C1CCOCC1)C1CN(S(=O)(=O)c2ccc(F)cc2)C1	-12.7%
CC(=O)Nc1ccc(NC(=O)c2ccc3c(c2)N(Cc2cccc(Cl)c2)C(=O)c2ccccc2S3=O)cc1 (stereo not given)	11.2µM*
O=C1CC2CCCC(C1)N2C(=O)c1ccc2ccccc2n1	18.5%[44.1 µM]
COC(=O)[C@@H]1C[C@@H](NC(=O)c2cc(-c3ccc(C)o3)[nH]n2)CN1C	2.8%
OCCC1CN(Cc2cnn(-c3ccccc3)c2)CCN1Cc1cccs1 (stereo not given)	i
CN(Cc1cccc(-c2nn[nH]n2)c1)C(=O)c1ccc(C2CCCNC2)cc1 (stereo not given)	-12.6%
Cc1cc(C(F)(F)F)nc(CCNC(=O)c2cn(CCCc3ccccc3)nn2)n1	-1.4%
COc1ccc(CCC(=O)NCc2ccc3c(c2)CCN3C(=O)c2ccccc2)cc1	6.31µM*
COc1ccc(C(CNC(=O)c2oc3ccc(C)cc3c2C)N2CCOCC2)cc1 (stereo not given)	-19.4%
COc1ccc(C(=O)Nc2ccc3nc4c(c(Nc5ccc(OC)c(OC)c5)c3c2)CCCC4)c(OC)c1	-7.9%
Cc1ccc(C(=O)N2CCCCCCNC(=O)[C@@H]3C[C@@H](c4nc(Cc5ccccc5)no4)C[C@@H]32)cn1	i
Cc1cc(C)c2c(N)c(C(=O)Nc3ccccc3C(F)(F)F)sc2n1	18.6%
Cc1ccc(NC(=O)CCNS(=O)(=O)c2cccc3nsnc23)cc1	31.6%
CN1CCN(Cc2ccc(Nc3cnc4ccc(-c5ccccc5)nn34)cc2)CC1	2.24µM*
